From PubChem BioAssay (NCATS)
Where “and” joins values, the source holds several entries; their conditions need not be identical. Identical values can stand only once. Results filed as inconclusive are left out. Calls of active or inactive are those of the source. Calls come from the whole dose curve; as a rule, active = well fitted inhibition curve with a large enough effect in the repeat runs; inconclusive = weak or mixed curves; inactive = no such curve, though single readings can be large or run the other way.

These compounds were tested against Cytochrome P450 2C9 (Homo sapiens) (UniProt P11712) (assay: Cytochrome P450 family 2 subfamily C member 9 (CYP2C9) small molecule antagonists: luciferase biochemical (cell-free) qHTS assay (AID 1645842; note: nearly all actives have a fitted effect of over 55% in size)). Conditions: P450-Glo CYP2C9 enzyme assay, luciferin luminescence; series mostly up to 57.4 µM; activity change, negative = inhibition: at the top concentration.
Chain of Cytochrome P450 2C9 (Homo sapiens) (P11712 whole entry, looked up): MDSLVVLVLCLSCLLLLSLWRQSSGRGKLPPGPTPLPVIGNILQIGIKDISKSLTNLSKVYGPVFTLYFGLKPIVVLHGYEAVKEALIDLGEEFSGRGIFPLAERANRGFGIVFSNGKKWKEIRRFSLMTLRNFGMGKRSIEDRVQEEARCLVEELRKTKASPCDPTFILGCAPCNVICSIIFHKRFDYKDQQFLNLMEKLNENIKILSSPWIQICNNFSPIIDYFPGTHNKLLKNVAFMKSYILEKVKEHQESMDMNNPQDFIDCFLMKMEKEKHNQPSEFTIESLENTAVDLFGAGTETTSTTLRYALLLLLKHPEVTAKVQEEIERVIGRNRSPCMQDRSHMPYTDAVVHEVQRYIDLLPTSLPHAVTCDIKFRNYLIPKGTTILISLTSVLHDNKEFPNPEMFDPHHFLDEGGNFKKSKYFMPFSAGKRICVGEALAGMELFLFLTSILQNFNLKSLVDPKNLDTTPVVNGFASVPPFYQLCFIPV
Outline: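 P450-Glo CYP2C9 system: proluciferin substrate with enzyme in mix containing 0.4% BSA, 10 min at room temperature, then NADPH regeneration solution added and incubated 1 h at 37C. Detection reagent stopped reaction; luminescence read after 20 min as RLU.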
% is set by controls: 0 for no effect and ±100 for the full control effect; potency is the fitted concentration of half-maximal effect.

Row | SMILES | Potency | activity change, negative = inhibition
1 | C#CCNCc1cc2cc(OCc3ccccc3)ccc2[nH]1 | 3.79 µM (active) | 
2 | CN(C)C(=O)NC1(c2ccccc2)CCN(CCC[C@]2(c3ccc(Cl)c(Cl)c3)CCCN(C(=O)c3ccccc3)C2)CC1 | 21.3 µM (active) | 
3 | COc1cc(F)c(C(C)C)cc1-c1ccc(C(F)(F)F)cc1CN1C(=O)OC(c2cc(C(F)(F)F)cc(C(F)(F)F)c2)C1C (centres undefined) |  | -5.47% (inactive)
4 | CCn1c(=O)c(-c2ccc(Cl)cc2Cl)cc2cnc(Nc3ccc(N4CCNCC4)c(F)c3)nc21 |  | 1.81% (inactive)
5 | Cc1cn2cc(C(=O)N(C)CCO)cc(NC3CCOc4cccc(C)c43)c2n1 (centres undefined) | 19 µM (active) | 
6 | C[C@@H](NC(=O)c1ccc(C#Cc2cccc(F)c2)cn1)C(C)(C)O | 16.9 µM (active) | 
7 | Cc1cc(C(=O)Nc2cc(Nc3ccc4c(/C=C/c5ccccn5)n[nH]c4c3)ccc2F)n(C)n1 | 4.25 µM (active) | 
8 | Cc1cc(OCCCS(C)(=O)=O)cc(C)c1-c1cccc(COc2ccc3c(c2)OCC3CC(=O)O)c1 (centres undefined) |  | 7.73% (inactive)
9 | CCN1CCN(Cc2ccc(C(=O)Nc3ccc(C)c(Oc4ccc5c(c4)CC(=O)N5)c3)cc2C(F)(F)F)CC1 | 23.9 µM (active) | 
10 | COc1cc(CCc2cc(NC(=O)c3ccc(N4CC(C)NC(C)C4)cc3)n[nH]2)cc(OC)c1 (centres undefined) |  | 1.81% (inactive)
11 | O=C(CCl)Nc1cccc(NC2=NS(=O)(=O)c3ccccc32)c1 | 15.1 µM (active) | 
12 | CCCC(Nc1nc(-c2ccc(NC(=O)NCC)c(OC)c2)ncc1C)c1cccnc1 (centres undefined) | 0.239 µM (active) | 
13 | O=C(NCCCCN1CCN(c2cccc(Cl)c2Cl)CC1)c1cc2ccccc2s1 | 3.79 µM (active) | 
14 | Nc1nc2c(cnn2CCCc2ccc(O)cc2)c2nc(-c3ccco3)nn12 | 3.01 µM (active) | 
15 | Cc1csc(N(C(=O)CSc2ccc(-c3ccccc3)nn2)C2CC2)n1 | 10.7 µM (active) | 
16 | COc1cc2c(cc1NS(=O)(=O)c1ccc(Br)cc1C)n(C)c(=O)n2C | 1.69 µM (active) | 
17 | CC(C)(C)c1ccc(C(=O)Nc2cn3cc(-n4ccnc4)ccc3n2)cc1 | 7.56 µM (active) | 
18 | C#CCOc1ccc2c(c1)c(-c1ccc(C(C)C)cc1)nc(=O)n2C(C)C | 2.68 µM (active) | 
19 | COc1cc2c(cc1OCCCN1CCCC1)N=C(N)C21CCC1 |  | -10.9% (inactive)
20 | CN(C)C(=O)C(=O)c1cn(C)c2cc(Cl)c(C(=O)N3CCC(Cc4ccc(F)cc4)CC3)cc12 |  | 7.11% (inactive)

Row | SMILES | Potency | activity change, negative = inhibition
21 | CCn1c(=O)c(-c2ccc(-c3cncs3)cc2Cl)cc2cnc(Nc3ccc(N4CCN(C)CC4)cc3)nc21 | 6.01 µM (active) | 
22 | COC(=O)c1ccc(N2CCN(C)CC2)c(NC(=O)c2cccc(OC)c2)c1 |  | 1.67% (inactive)
23 | CCN(CC)C(=O)c1ccc(Nc2nc(OCC3CCCCC3)c3[nH]cnc3n2)cc1 | 10.7 µM (active) | 
24 | CN(c1ccc(NC(=O)Nc2ccccc2)cc1)S(=O)(=O)c1cnn(-c2ccc(F)cc2)c1 | 0.425 µM (active) | 
25 | CN(C)Cc1ccc(-c2cnn3c(-c4cccc(NC(=O)c5cccc(C(F)(F)F)c5)c4)ccnc23)cc1 | 7.56 µM (active) | 
26 | Cc1cc(F)ccc1[C@H]1C[C@@H](N2CCN3C(=O)CC[C@H]3C2)CCN1C(=O)N(C)[C@H](C)c1cc(C(F)(F)F)cc(C(F)(F)F)c1 | 10.7 µM (active) | 
27 | Oc1ccc(-c2cnc3ccc(NCc4ccco4)nn23)cc1 | 0.756 µM (active) | 
28 | COc1ccc(Oc2c(Cl)cnn(-c3cc(C)cc(C)c3)c2=O)cc1 | 12 µM (active) | 
29 | COCCCNC(=O)c1ccc(Cn2c(=O)c3ccccc3n(Cc3ccc(C(C)C)cc3)c2=O)cc1 | 1.51 µM (active) | 
30 | O=C(NCCN1CCOCC1)c1cc2c(Oc3ccc(NC(=O)C4(C(=O)Nc5ccc(F)cc5)CC4)cc3)ccnc2[nH]1 | 12 µM (active) | 
31 | COc1ccc(N2CCN(C(=O)c3cc4c(s3)-c3ccccc3S(=O)(=O)C4)CC2)cc1 | 10.7 µM (active) | 
32 | CC(C)(C)c1ccc(-c2nc3c(N4CCN(Cc5ccc6nccnc6c5)CC4)cccc3[nH]2)cc1 | 2.13 µM (active) | 
33 | CC(C)(C)Sc1c(CC(C)(C)C(=O)O)n(Cc2ccc(Cl)cc2)c2ccc(OCc3ccc4ccccc4n3)cc12 | 1.69 µM (active) | 
34 | CCCc1cc(C)[nH]c(=O)c1CNC(=O)c1cc(-c2ccc(N3CCN(C(C)C)CC3)nc2)cc2c1cnn2C(C)C | 10.7 µM (active) | 
35 | COc1cc(OC)c2c(=O)[nH]c(-c3cc(C)c(OCCO)c(C)c3)nc2c1 | 12 µM (active) and 10.7 µM (active) | 
36 | COc1cc2ncnc(Nc3ccc(O)c(Br)c3)c2cc1OC | 5.35 µM (active) | 
37 | Cn1ncnc1[C@@H]1c2n[nH]c(=O)c3cc(F)cc(c23)N[C@H]1c1ccc(F)cc1 |  | -3.11% (inactive)
38 | Cc1cc2occ(CN(C)CCN(C)Cc3cn(-c4cccc(C(F)(F)F)c4)c4ccccc34)c(=O)c2cc1C | 21.3 µM (active) | 
39 | CC(C)n1nc(C#Cc2ccccc2)c2c(N)ncnc21 | 0.601 µM (active) | 
